# Laboratory results as given in paper PMC11062922 (Nature Chemical Biology, 2023).
# Legend:
# Design in all cases: species or system human, MV4-11 + K-562 + COLO205 + SK-N-BE2 + OVCAR-8
# [1] = test system: CLK1; conditions: read-out: apparent Kd; compound concentrations:100 nM and 1000 nM (sheet 'Samples'); n = 1
# [2] = test system: CLK4; conditions: read-out: apparent Kd; compound concentrations:100 nM and 1000 nM (sheet 'Samples'); n = 1
# [3] = test system: CSNK1A1; conditions: read-out: apparent Kd; compound concentrations:100 nM and 1000 nM (sheet 'Samples'); n = 1
# [4] = test system: DYRK1A; conditions: read-out: apparent Kd; compound concentrations:100 nM and 1000 nM (sheet 'Samples'); n = 1
# [5] = test system: MAP3K5; conditions: read-out: apparent Kd; compound concentrations:100 nM and 1000 nM (sheet 'Samples'); n = 1
# [6] = test system: MAP3K6; conditions: read-out: apparent Kd; compound concentrations:100 nM and 1000 nM (sheet 'Samples'); n = 1
# [7] = test system: NUAK1; conditions: read-out: apparent Kd; compound concentrations:100 nM and 1000 nM (sheet 'Samples'); n = 1
# [8] = test system: NUAK2; conditions: read-out: apparent Kd; compound concentrations:100 nM and 1000 nM (sheet 'Samples'); n = 1
# [9] = test system: PDGFRB; conditions: read-out: apparent Kd; compound concentrations:100 nM and 1000 nM (sheet 'Samples'); n = 1
# [10] = test system: PI4KB; conditions: read-out: apparent Kd; compound concentrations:100 nM and 1000 nM (sheet 'Samples'); n = 1
# [11] = test system: PKN2; conditions: read-out: apparent Kd; compound concentrations:100 nM and 1000 nM (sheet 'Samples'); n = 1
# [12] = test system: PRKD2; conditions: read-out: apparent Kd; compound concentrations:100 nM and 1000 nM (sheet 'Samples'); n = 1
# [13] = test system: PRKD3; conditions: read-out: apparent Kd; compound concentrations:100 nM and 1000 nM (sheet 'Samples'); n = 1
# [14] = test system: RPS6KA1; conditions: read-out: apparent Kd; compound concentrations:100 nM and 1000 nM (sheet 'Samples'); n = 1
# [15] = test system: RPS6KA6; conditions: read-out: apparent Kd; compound concentrations:100 nM and 1000 nM (sheet 'Samples'); n = 1
# [16] = test system: RPS6KB1; conditions: read-out: apparent Kd; compound concentrations:100 nM and 1000 nM (sheet 'Samples'); n = 1
# [17] = test system: CDKL5; conditions: read-out: apparent Kd; compound concentrations: 100 nM and 1000 nM (sheet 'Samples'), CATDS: 0.14258501509608601; n = 1
# [18] = test system: MAPK10; conditions: read-out: apparent Kd; compound concentrations: 100 nM and 1000 nM (sheet 'Samples'), CATDS: 0.149195814483779; n = 1
# [19] = test system: MAPK14; conditions: read-out: apparent Kd; compound concentrations: 100 nM and 1000 nM (sheet 'Samples'), CATDS: 0.62465881952288804; n = 1
# [20] = test system: MAPK9; conditions: read-out: apparent Kd; compound concentrations: 100 nM and 1000 nM (sheet 'Samples'), CATDS: 0.14319279027503101; n = 1
# [21] = test system: MAPKAPK2; conditions: read-out: apparent Kd; compound concentrations: 100 nM and 1000 nM (sheet 'Samples'), CATDS: 0.37042886154437599; n = 1
smiles,measurement,setting,value
C[C@@H]1CCNC(=O)c2cc3ccc(C(=O)Nc4nc5ccccc5n4CCCN(C)C)cc3n21 [BI00645435],potency estimated from few doses,[1],941 nM
same,potency estimated from few doses,[2],931 nM
same,potency estimated from few doses,[3],1000 nM
same,potency estimated from few doses,[4],2100 nM
same,potency estimated from few doses,[5],2300 nM
same,potency estimated from few doses,[6],1700 nM
same,potency estimated from few doses,[7],110 nM
same,potency estimated from few doses,[8],383 nM
same,potency estimated from few doses,[9],1670 nM
same,potency estimated from few doses,[10],581 nM
same,potency estimated from few doses,[11],1760 nM
same,potency estimated from few doses,[12],731 nM
same,potency estimated from few doses,[13],1480 nM
same,potency estimated from few doses,[14],529 nM
same,potency estimated from few doses,[15],5.39 nM
same,potency estimated from few doses,[16],106 nM
Cl.Cn1c(=O)c(Oc2ccc(F)cc2F)cc2cnc(N[C@H]3CCOC3)nc21 [RO3311017-001],potency estimated from few doses,[17],1540 nM
same,potency estimated from few doses,[18],1260 nM
same,potency estimated from few doses,[19],19.2 nM
same,potency estimated from few doses,[20],1510 nM
same,potency estimated from few doses,[21],54.5 nM
